From PubChem
CHX counter: counter-screen for Shiga toxin inhibitors: cycloheximide protein synthesis inhibition | 300,000 tested, 12% active | max response, % | cell reporter, cycloheximide protein synthesis inhibition counterscreen; in the data active = max response mostly above about 13%, no sharp cut-off; inactive = mostly below about 14%; note: read at 38.3 µM for the half of the compounds with a filed dose; 0% is about no effect
Pf growth 48h: P. falciparum growth inhibition at 48 hours (one generation); P. falciparum luciferase growth in erythrocytes, 48 h; Potency, µM (titrated, usually from 28.7 µM), for inactives: top-dose activity change, negative = inhibition, hits mostly inhibitors; 310,000 tested, 5.9% active; AID 504832; note: potency is the fitted concentration of half-maximal effect; % is set by controls: 0 for no effect and ±100 for the full control effect
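Luciferase-expressing P. falciparum in infected erythrocytes (2% hematocrit, 0.1% parasitemia final) in RPMI 1640/0.5% Albumax were exposed to compound for 48 hours at 37 C, 5% CO2; growth read as luminescence.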
HCV inhibitor: inhibitors of hepatitis C virus infection. Huh7.5.1 HCVcc-Cre infection, luciferase reporter, 44 h. Potency, µM (doses to about 41.8 µM), without a hit: at the highest dose activity change, negative = inhibition, actives largely listed as inhibitors. 340,000 tested, 3.4% active. AID 651820; note: potency is the fitted concentration of half-maximal effect; % is set by controls: 0 for no effect and ±100 for the full control effect
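Seed cells (1,000/well) for 4 h; treat with compound and infect with HCVcc-Cre, moi about 0.5. Incubate 44 h, then detect luciferase activity.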
Pf growth 96h: P. falciparum growth inhibition at 96 hour, primary screen for plastid delayed-death inhibitors. P. falciparum luciferase reporter growth, 96 h. Potency, µM (series often up to 28.7 µM), inactives show at the top dose activity change, negative = inhibition, hits mostly inhibitors. 320,000 tested, 6.9% active. AID 504834; note: potency is the fitted concentration of half-maximal effect; % is set by controls: 0 for no effect and ±100 for the full control effect
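Luminescence readout: decreased luciferase signal marks inhibited growth of reporter-expressing P. falciparum in infected red cells (2% hematocrit, 0.05% parasitemia final), exposed to compound two generations (96 h, 37 C, 5% CO2).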
Shiga inhibitor: blocks Shiga toxin action in Vero cells; Vero cells, Shiga toxin protein synthesis inhibition reporter; inhibition, % at 38.7 µM; 290,000 tested, 9.2% active; AID 2315; in the data active = inhibition mostly above about 28%, no sharp cut-off; inactive = mostly below about 43%; note: 0% is about no effect
AMA1 RON2 block: disrupts binding of P. falciparum AMA1 to RON2. 360,000 tested, 0.2% active. AlphaScreen AMA1-biotinylated RON2 peptide binding. Potency, µM (highest dose often 58.2 µM), for inactives: at the highest dose activity change, negative = inhibition, most hits filed as inhibitors;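 note: potency is the fitted concentration of half-maximal effect; 0% = vehicle wells and -100% = peptide control; nearly all actives have a fitted effect of over 45% in size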
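AMA1 (3D7) with his tag at 25 nM final met compounds first, then biotinylated RON2 peptide at 25 nM; detection used donor plus acceptor beads, 10 µg/mL apiece, read by AlphaScreen after 30 min at room temperature.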
Active calls of the source: *; i = inactive; ? = inconclusive; . = not tested or not shown; + = active, no number; ! = not active in a repeat; [ ] = dose if it differs, or a comment. Compounds with a hit are over-represented: about 21% of the library has one in this group of screens. Unless noted, calls come from the whole dose curve; as a rule, active = well fitted curve in the direction sought with a large enough effect; inconclusive = small, poorly fitted or top-dose-only effect, or another doubt; inactive = no such curve, though single readings can be large; an effect the other way counts as inactive or inconclusive.

SMILES | CHX counter | Pf growth 48h | HCV inhibitor | Pf growth 96h | Shiga inhibitor | AMA1 RON2 block
COC(=O)C1=C(C)N(Cc2ccccc2)C(=NCCCCO)N[C@H]1CCc1ccccc1 | -3 | ? | 4% | 3.7µM* | -3 | -1%
CS(=O)(=O)c1ccc(Nc2nc(C(N)Cc3ccc(Cl)cc3)cs2)cc1 (configuration not stated) | . | . | . | . | . | 48%
CCC(c1nnnn1Cc1ccccc1)N(Cc1ccco1)Cc1cc2cc(OC)ccc2[nH]c1=O (configuration not stated) | -3 | ? | -72% | -9% | -11 | -6%
CC(=O)c1ccc(NC(=O)c2cc3nc4c(c(C(F)(F)F)n3n2)CCCC4)cc1 | 38* | ? | ? | ? | 60* | .
Cc1cc(CN2CCCC(C(=O)Nc3ccc(-c4nc5ccccc5[nH]4)cc3)C2)n[nH]1 (configuration not stated) | 29* | ? | -15% | 7% | 42 | 24%
Cc1ccc(NCC(=O)N/N=C/c2ccc(-c3cccc(C(F)(F)F)c3)o2)cc1 | -2 | 4% | 9% | -18% | -7 | 21%
CCn1cc(C(=O)NCc2cccc(F)c2)c(=O)c2cc(F)c(N3CCN(C(=O)c4ccco4)CC3)cc21 | -2 | . | ? | 2.1µM* | 25 | -11%
CCCC1=Nc2cc(C(=O)N3CCC(C(=O)OCC)CC3)ccc2Sc2ccccc21 | -2 | 8.3µM* | ? | 9.3µM* | -10 | -20%
CSc1ncc(C(=O)Nc2ccc(C(C)=O)cc2)c(-c2ccccc2)n1 | 41* | 13% | ? | ? | 51* | 4%
COc1ccc(-c2cc(C(=O)N3CCCC3)no2)cc1 | 25* | 46% | -6% | 0% | 74* | -15%
Cc1ccc(N2CCC(N3CCN(C4CCCCC4)C(CCO)C3)CC2)cc1 (configuration not stated) | -1 | ? | ? | 23% | -13 | 0%
O=C(O)c1cccc(-n2cc(-c3cccc(C(F)(F)F)c3)cn2)c1 | 54* | 231% | 6% | 341% | 118* | -1%
O=C(NCCc1ccccc1)c1ccc(NCC2CCCO2)c([N+](=O)[O-])c1 (configuration not stated) | 43* | 87% | -10% | 27% | 117* | -9%
O=C(Cn1c(=O)oc2cc(S(=O)(=O)N3CCCC3)ccc21)Nc1cccc(C(F)(F)F)c1 | 12 | 36% | ? | 12µM* | 14 | -2%
COc1ccc(C2=Nn3c(nnc3C3CCCCC3)SC2)cc1OC | 5 | . | ? | 4.7µM* | -8 | -5%
O=C(Nc1nnc(CCc2ccccc2)s1)c1ccccc1 | 14* | 49% | 0% | ? | 46* | 27%
Brc1ccc(-c2noc(-c3ccccn3)n2)o1 | 45* | 246% | -6% | 39% | 81* | 8%
Cc1ccc2[nH]c3c(=O)n(CC(=O)N4CCN(C)CC4)ncc3c2c1 | 1 | 45% | -6% | 7.4µM* | -9 | -7%
COc1cc(NC(=O)c2cccs2)c(C(=O)OCC(=O)c2cc(C)n(-c3ccccc3)c2C)cc1OC | 43* | ? | 11% | ? | 66* | -8%[11.6 µM]
COc1ccc(NC(=O)CN(c2ccc([N+](=O)[O-])cc2)S(=O)(=O)c2ccccc2)cc1 | 11 | ? | ? | -26% | 34 | -15%
COc1ccc(C2=Cc3ccccc3C(CC(=O)C3CC3)N2c2ccc(-c3cc(OC)c(OC)c(OC)c3)cc2)cc1 (configuration not stated) | . | . | . | . | . | 10%
CN(C)CCN(C(=O)C1CCN(S(=O)(=O)c2cccs2)CC1)c1nc2c(F)cccc2s1 | . | -1% | ? | 17% | . | -10%
COc1ccccc1C(=O)Nc1ccc(C(=O)/C=C/c2cccs2)cc1 | 18* | 0% | ? | ? | 22 | 0%
c1ccc2c(c1)ccc1nnc(-c3ccc4c(c3)OCO4)n12 | 12* | -7% | -3% | 37% | + | -5%
COc1cc(SC)ccc1C(=O)Nc1ccccn1 | 34* | 190% | ? | 395% | 46 | -14%
SMILES | CHX counter | Pf growth 48h | HCV inhibitor | Pf growth 96h | Shiga inhibitor | AMA1 RON2 block
O=S(=O)(Nc1nccs1)c1ccc(F)cc1 | 38* | 16% | 12% | ? | 59* | 9%
NNC(=O)CS(=O)(=O)c1ccc(Cl)cc1 | 1 | 37% | 16% | 33% | 0 | 34%
C[N+]1(C)C2CCC1CC(OC(=O)c1c[nH]c3ccccc13)C2 (configuration not stated) | . | ? | -25% | 6µM* | . | 13%
CC(C)(C)c1ccc(C(=O)N2CCN(C(=O)C3CCCCC3)CC2)cc1 | -4 | ? | -6% | 10µM* | -10 | 5%
CCc1nc(SCc2ccc(Br)cc2)n[nH]1 | 26* | 77% | -12% | -7% | 116* | 27%
O=C(c1cc(Cl)ccc1Cl)N1CCc2ccccc21 | -3 | -12% | ? | ? | -3 | 2%
COc1ccccc1/C=N/NC(=Nc1ccc(C)cc1)c1nc2ccccc2s1 | 53* | 100% | . | 285% | 184* | .
Nc1nc(CCl)nc(Nc2ccc3ccccc3c2)n1 | 74* | ? | 0.89µM* | 13µM* | 90* | 6%
CCCc1c(O)nc(SCCN(CC)CC)[nH]c1=O | -3 | -8% | -3% | . | -21 | -11%
Cc1ccccc1/C=N\NC(=O)c1csnn1 | 60* | 64% | -3% | -4% | 112* | 11%
O=C(NNC(=O)c1ccc[nH]1)c1cccc(C(F)(F)F)c1 | -2 | ? | -1% | 0% | 8 | 13%
CCSc1nnc(NC(=O)c2cccnc2Cl)s1 | 28* | 69% | 11% | 65% | 54* | -13%
CCOc1cc(C(=S)N2CCCC2)ccc1OC | -2 | . | 3% | 12% | -6 | -4%
O=C1CSC(c2ccc(F)c(F)c2)N1c1ccccc1F (configuration not stated) | -2 | 17% | 19% | ? | -8 | -1%
Cc1cc(C)c(NC(=O)C2CCCN2C)c(C)c1 (configuration not stated) | -5 | 39% | 14% | 8.3µM* | -21 | 18%
Cc1ccc(S(=O)(=O)N(CC(=O)Nc2cccc(C(F)(F)F)c2)C(=O)N2CCN(C)CC2)cc1 | . | 31% | 10% | 43% | . | -8%
CCOC(=O)c1sc(NC(=O)CSc2nnc(-c3ccco3)n2CC)c(C(=O)OCC)c1C | -2 | ? | 10µM*! | . | 2 | -7%
CN(CCc1ccccn1)C(=O)CCC1CCCN(C(=O)NC2CCCCC2)C1 (configuration not stated) | -3 | 28% | 18% | ? | -2 | -5%
COc1ccc(-c2noc(CCC(=O)N3CCN(c4ccc(C(F)(F)F)cc4)CC3)n2)cc1 | . | . | -74% | . | . | 0%
CCOC(=O)C1=C(C)N=c2s/c(=C/c3ccc(OCC(=O)O)cc3)c(=O)n2C1c1ccc(SC)cc1 (configuration not stated) | -3 | 5.2µM* | . | ? | 13 | .
